Among the data in PubChem BioAssay AID603 (National Center for Advancing Translational Sciences (NCATS), 2007) are activity change, negative = inhibition and Potency values, retold here.

The whole screen tested about 71,000 compounds, of which about 180 (0.25%) were called active. Entries that show only a call come without a potency. For the sample, actives were picked, then their nearest neighbours and some compounds at random. Values without a mark were called inactive. Calls follow the shape of the dose curve; as a rule, active = well fitted curve in the direction sought with a large enough effect; inconclusive = small, poorly fitted or top-dose-only effect; inactive = flat fitted curve, though single readings scatter.
Potency is read from the fitted curve at half-maximal effect.

For this test, the system named is DNA polymerase III holoenzyme (E. coli). Kind of test: qHTS Assay for Inhibitors of DNA Polymerase III Holoenzyme System. Conditions: reconstituted DNA polymerase III holoenzyme replication, biochemical; series mostly up to 57.1 µM. In outline: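 Reconstituted *E. coli* holoenzyme (0.35 nM Pol III, 1 nM beta, 154 nM SSB, 2 nM primase) was preincubated with compound for 15 min at RT. Synthesis on 1.4 nM ssM13Gori ran 35 min, then was stopped with PicoGreen/EDTA and read as dsDNA fluorescence.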
In general terms: Quantitative high-throughput screening tests each substance at several concentrations.
Turning to `CC(C)NC(=O)N1CCCC2(CCN(C(=O)c3cccn3C)CC2)C1`, the activity change, negative = inhibition result was “inactive”.

On to `CCCn1c(C)nc2c(NCCCCN(CC)CC)nc(C)nc21`, for which the activity change, negative = inhibition entry is “inactive”.

Take `COc1ccc(OCC(=O)N2CCN(C(=O)c3cccs3)CC2)cc1`: the activity change, negative = inhibition entry was “inactive”.

For `CCCCNC(=O)CSc1nnc(-c2ccco2)n1C`, the activity change, negative = inhibition entry was “inactive”. The same measure, in the same setting: the entry for `Cn1c(C(=O)NCCc2ccsc2)cc2c(=O)n(C)c3ccccc3c21` is “inactive”. Turning to `C[N+]1(CCN=C=NC2CCCCC2)CCOCC1`, the activity change, negative = inhibition was -1.6% [at 11.4 µM]. With `O=C1C(c2[nH]c3ccccc3c2O)=Nc2ccccc21`, the Potency is 3.98 µM (active). `CCN1C(=O)/C(=C2\SC(N3CCCCC3)=NC2=O)c2ccccc21`: the activity change, negative = inhibition entry was “inactive”. As to `CC1=C2C(=O)OC(c3ccoc3)C2(C)CCC1` (configuration not stated), the activity change, negative = inhibition result was “inactive”. Turning to `Cc1cc(Nc2ccc(Br)cc2F)n2ncnc2n1`, the activity change, negative = inhibition entry is “inactive”. `O=S(=O)(/C=C/c1ccccc1)NCCc1ccccn1`: the activity change, negative = inhibition result was “inactive”.

Take `O=C(O)c1ccc(C(=O)c2ccccc2C(=O)O)cc1C(=O)O`: the Potency was 3.98 µM (active).

Consider `O=C(O)/C(=C/c1c(C(=O)O)[nH]c2cc(Cl)cc(Cl)c12)c1ccccc1`, for which the Potency is 31.6 µM (active). `O=C(c1cc(C(F)(F)F)cc(C(F)(F)F)c1)N1CCC2(CC1)CN(c1ccncc1)C2`: the activity change, negative = inhibition result was “inactive”. For the compound `COc1ccc(NC(=O)N2CC3(CCN(C(C)=O)CC3)C2)cc1`, the activity change, negative = inhibition entry was “inactive”. For `O=C(Oc1ccc2c(c1)CN(Cc1ccccc1)CO2)c1ccccc1`, the activity change, negative = inhibition was -3% [at 11.4 µM]. Take `COc1ccc(N2C(=O)c3cccc4cccc(c34)C2=O)nn1`: the activity change, negative = inhibition result was “inactive”. Regarding `FC(F)(F)c1ccccc1-c1nc(-n2ccnc2)c2ccccc2n1`, the activity change, negative = inhibition result is “inactive”. For the compound `COc1ccc(N)c(OC)c1`, the activity change, negative = inhibition result was “inactive”. On to `CN(C)CCCn1c2ccccc2c2cnccc21`, for which the activity change, negative = inhibition was -9.9% [at 11.4 µM]. On to `CC(C)NC[C@H](O)c1ccc2ccccc2c1`, for which the activity change, negative = inhibition entry is “inactive”. Regarding `COc1cccc(NC(=O)Cn2cnc3sc(C)c(S(=O)(=O)N4CCN(C)CC4)c3c2=O)c1`, the activity change, negative = inhibition entry was “inactive”. Regarding `COC(=O)c1ccccc1NC(=O)C1CCN(S(=O)(=O)c2cc(OC)ccc2OC)CC1`, the activity change, negative = inhibition entry was “inactive”. On the same count and under the same terms, the entry for `Cc1nc2cnc(N3CCN(C)CC3)nc2n(C[C@H]2CCCO2)c1=O` is “inactive”. Turning to `CCOc1ccc(NC(=O)CCC(=O)n2nc(C)cc2C)cc1`, the activity change, negative = inhibition entry is “inactive”. As for `OCCN1CCN(CC/C=C2\c3ccccc3Sc3ccc(C(F)(F)F)cc32)CC1`, the activity change, negative = inhibition entry is “inactive”. For the compound `O=C1N(Cc2ccc3c(c2)OCO3)c2ccccc2C1(O)c1c[nH]c2ccccc12` (configuration not stated), the activity change, negative = inhibition result is “inactive”. Regarding `Oc1ccc(Cn2cc[nH]c2=S)cc1`, the activity change, negative = inhibition entry is “inactive”.

Take `CCN(CC(=O)NCc1cccs1)c1nnnn1-c1ccccc1`: the activity change, negative = inhibition result is “inactive”.

Consider `Cc1cccc(N2CCN(C(=O)c3cc4c(=O)[nH]c5ccccc5c4n3C)CC2)c1C`, for which the activity change, negative = inhibition entry was “inactive”. Regarding `CC(Cc1ccccc1)C(=O)N(C)Cc1ccccc1` (configuration not stated), the activity change, negative = inhibition entry was “inactive”. In the case of `COc1ccccc1CNc1ncncc1-c1cccnc1`, the activity change, negative = inhibition result is “inactive”.

For `CCN(CC)CCNC(=O)Cn1cnc2sc(C)c(S(=O)(=O)N3CCOCC3)c2c1=O`, the activity change, negative = inhibition result is “inactive”. Same read-out and setting: under `C/C=C/C=C/C(=O)O` stands “inactive”. For the compound `CC1CCCC(C)N1CCCNC(=O)c1cc2c(=O)n(C)c3ccccc3c2n1C` (configuration not stated), the activity change, negative = inhibition entry is “inactive”. Still for that read-out and setting: the entry for `COc1ccccc1N1CCN(C(=O)Cn2nnc(-c3cccs3)n2)CC1` is “inactive”. Still for that read-out and setting: under `COc1ccc(S(=O)(=O)Nc2ccc3c(c2)OCO3)cc1Cl` stands “inactive”; under `Clc1ccc(C=Nc2ccc3c(c2)Cc2ccccc2-3)c(Cl)c1`, -10.3% [at 11.4 µM]. On the same count and under the same terms, under `N#CC1=C(N)Oc2cc(O)ccc2C1C1CCCCC1` (configuration not stated) stands “inactive”; under `CC(C)C[C@@H](CC(=O)N[C@@H](CCC(=O)O)CC(=O)O)NC(=O)[C@@H]1CCCC[C@H]1NC(=O)C[C@@H](NC(=O)C[C@H](CO)NC(=O)[C@@H]1CCCC[C@H]1N)C(C)C`, “inactive”; under `O=C(CSc1nc(-c2ccco2)cc(C(F)(F)F)n1)N1CCc2ccccc2C1`, “inactive”. Turning to `c1ccc(CSCCc2ccncc2)cc1`, the activity change, negative = inhibition is -2.4% [at 11.4 µM]. For `COCCCNC(=O)c1ccc(CNS(=O)(=O)c2ccc(NC(C)=O)cc2)cc1`, the activity change, negative = inhibition entry was “inactive”. For the compound `CCOc1cc(-c2nc3cc(C)ccn3c2NCC2CCCO2)ccc1O` (configuration not stated), the activity change, negative = inhibition result was “inactive”. Consider `CC[N+](C)(CC)CCC[n+]1c(-c2ccccc2)c2cc(N)ccc2c2ccc(N)cc21`, for which the Potency is 2 µM (active).

Regarding `COc1ccc(C(=O)OCC(=O)c2ccc(C)c(S(=O)(=O)N3CCOCC3)c2)cc1OC`, the activity change, negative = inhibition entry is “inactive”.

`Cn1c(SCC(=O)Nc2cccc(NC(=O)c3cccs3)c2)nnc1-c1ccncc1`: the activity change, negative = inhibition entry is “inactive”. Consider `O=C(NCCCCO)C(F)(F)C(F)(F)C(F)(F)C(=O)NCCCCO`, for which the activity change, negative = inhibition entry is “inactive”.

On to `O=C(O)C1=CCCN(CCON=C(c2ccccc2)c2ccccc2)C1`, for which the activity change, negative = inhibition result is “inactive”.

As to `O=C1CC(c2ccccc2)C(=O)N1c1cccc(O)c1` (configuration not stated), the activity change, negative = inhibition entry was “inactive”.

On to `COc1ccc2[nH]cc(CCNc3cc(-c4ccccc4CN(C)C)ncn3)c2c1`, for which the activity change, negative = inhibition result is “inactive”. Turning to `Cc1c(C)c2c(c(C)c1O)CC[C@@](C)(CN1CCN(c3cc(N4CCCC4)nc(N4CCCC4)n3)CC1)O2`, the activity change, negative = inhibition result was “inactive”.
